Inconclusive results are not listed. Values without a mark were called inactive. Activity calls are given as the source filed them. Calls come from the whole dose curve; as a rule, active = well fitted cell-killing curve with a large enough effect in the repeat runs; inconclusive = weak or mixed curves, or effect the other way; inactive = flat fitted curve, though single readings scatter.
assay: qHTS assay to identify small molecule that activate the aryl hydrocarbon receptor (AhR) signaling pathway - cell viability counter screen (AID 743086); details: HepG2-AhR-luc viability, CellTiter-Fluor, 24 h; series mostly up to 70.3 µM; viability change, negative = cytotoxic: at the top concentration;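 note: HepG2 liver cells carrying the AhR DRE luciferase reporter; nearly all actives have a fitted effect of over 45% in size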
Source text: U.S. Tox21 Program National Center for Advancing Translational Sciences [NCATS] NIH Chemical Genomics Center [NCGC] U.S. Environmental Protection Agency [EPA] National Institutes of Environmental Health Sciences [NIEHS] National Toxicology Program [NTP] U.S. Food and Drug Administration [FDA] Tox21 Assay overview: The Aryl hydrocarbon Receptor (AhR), a member of the family of basic helix-loop-helix transcription factors, is crucial to adaptive responses to environmental changes. AhR mediates cellular responses to environmental pollutants such as aromatic hydrocarbons through induction of phase I and II enzymes but also interacts with other nuclear receptor signaling pathways A cell based HepG2-AhR-luc assay (HG2L7.5c1 cell line, developed by Dr. Michael S. Denison, University of California at Davis) was used to assess the activation of AhR. HepG2 (human hepatocellular carcinoma) cells were stably transfected with an Ah receptor-responsive firefly luciferase reporter gene plasmid containing 20 dioxin responsive elements and luciferase reporter gene. Increased luciferase activity can be used to identify the compounds that induce AhR activation. The cytotoxicity of the compounds screened against the HepG2-AhR-luc cell line was tested in parallel by measuring the cell viability using CellTiter-Fluor assay in the same wells.
Tox21 Assay Protocol Summary: 4000 cells in 5 uL/well were dispensed into white wall/solid bottom 1536-well plates using a Multidrop Combi (Thermo Fisher Scientific Inc., Waltham, MA) dispenser. After the assay plates were incubated at 37C for 5 h, 23 nL of compound or DMSO vehicle was transferred to the assay plates by a pintool station (Kalypsys, San Diego, CA). The plates were incubated at 37C for 24 hr. For cell viability measurement, 1 ul/well of CellTiter-Fluor reagent (Promega, Madison, WI) was added into the assay plates using a Flying Reagent Dispenser (FRD) (Aurora Discovery, CA),and then the assay plates were incubated at 37C for 30 min. The fluorescence intensity in the plates was measured using a ViewLux plate reader (PerkinElmer, Shelton, CT), followed by the addition of 4 uL of ONE-Glo Luciferase Assay reagent (Promega) using an FRD (Aurora Discovery). After the assay plates were incubated at room temperature for 30 min, luminescence intensity was measured using a ViewLux plate reader (Perkin Elmer).
% is set by controls: 0 for no effect and ±100 for the full control effect.

| Compound | viability change, negative = cytotoxic | Potency |
| --- | --- | --- |
| CCCC(C)C1(CC)C(=O)N=C(S)NC1=O (stereo not given) | -1.58% | – |
| CCC1(c2ccccc2)C(=O)N(COC)C(=O)N(COC)C1=O | 3.8% | – |
| C=CCN1CC[C@]23CCCC[C@H]2[C@H]1Cc1ccc(O)cc13 | -1.62% | – |
| CCCCCCCCSC(=O)Oc1cc(Cl)nnc1-c1ccccc1 | 2.12% | – |
| [P]#[In] | 0.305% | – |
| CCC(C(N)=O)N1CCCC1=O (stereo not given) | 10.5% | – |
| Cl/C=C/CCl | 8.84% [at 95 µM] | – |
| CCOC(=O)Nc1cccc(OC(=O)Nc2ccccc2)c1 | -9.9% | – |
| COc1cc(CCN)cc(OC)c1OC | 2.81% [at 95 µM] | – |
| COP(=O)(O)OC | -4.53% [at 95 µM] | – |
| O=C(NC(=O)c1c(F)cccc1F)Nc1cc(Cl)c(F)c(Cl)c1F | 12.9% | – |
| [O-][Br+2]([O-])O | 0.308% | – |
| Brc1c(Br)c(Br)c(Br)c(Br)c1Br | 2.59% [at 8.47 µM] | – |
| CC(C)NCC(O)c1ccc([N+](=O)[O-])cc1 (stereo not given) | -19.2% | – |
| C[C@H](N)C(=O)c1ccccc1 | – | inactive |
| COC(=O)[C@@H](N)CCCN/C(N)=N/[N+](=O)[O-] | 5.95% | – |
| O=C(Cl)CCl | 12.4% [at 95 µM] | – |
| COc1cccc([C@@]2(O)CCCC[C@@H]2CN(C)C)c1 | -7.11% | – |
| C#CCOC(=O)/C=C(C)/C=C/CC(C)CCCC(C)C (stereo not given) | -6.96% | – |
| Cc1cccc2sc3nncn3c12 | 11.5% | – |

| Compound | viability change, negative = cytotoxic | Potency |
| --- | --- | --- |
| BrCCc1ccccc1 | 0.886% [at 95 µM] | – |
| c1cncc([C@@H]2CCCCN2)c1 | 1.59% | – |
| O=C(Cl)OCc1ccccc1 | 10.4% [at 95 µM] | – |
| COC(=O)c1ccccc1CS(=O)(=O)NC(=O)Nc1nc(OC)cc(OC)n1 | 5.42% | – |
| CCOP(=S)(OCC)SCCl | -0.79% | – |
| O=C(Cl)/C=C/C(=O)Cl | 1.06% [at 95 µM] | – |
| NCCOS(=O)(=O)O | -6.78% | – |
| CCOC1Oc2ccc(OS(C)(=O)=O)cc2C1(C)C (stereo not given) | -25.6% | – |
| Oc1ccc(Cc2ccc(O)cc2)cc1 | -0.66% [at 95 µM] | – |
| Oc1ccc2c3c1O[C@H]1[C@@H](O)C=C[C@H]4[C@@H](C2)NCC[C@@]341 | 14.5% [at 95 µM] | – |
| COc1ccc(C=O)cc1O | -2.68% [at 95 µM] | – |
| CC[C@H](N)c1ccccc1 | -3.63% | – |
| CCCCCCCCBr | 6.22% | – |
| ClC1=C(Cl)C2(Cl)C(CBr)CC1(Cl)C2(Cl)Cl (stereo not given) | – | inactive |
| CCCOc1nn(C(=O)NS(=O)(=O)c2ccccc2C(=O)OC)c(=O)n1C | -0.515% | – |
| CC(C)(C1CCC(O)CC1)C1CCC(O)CC1 (stereo not given) | -1.76% | – |
| CCOC(=O)c1ncn2c1CN(C)C(=O)c1c(I)cccc1-2 | -3.44% | – |
| C=C1CC[C@@]2(O)[C@H]3Cc4ccc(O)c5c4[C@@]2(CCN3CC2CC2)[C@H]1O5 | -1.03% | – |
| CC(=O)OCC1=C(C(=O)O)N2C(=O)[C@@H](N)[C@H]2SC1 | -1.71% [at 32.5 µM] | – |
| CN=CNc1ccc(C)cc1C | -0.998% | – |

From PubChem BioAssay (Tox21)
